In PubChem BioAssay (NCI):
This is part of a sample that, as a whole, favours compounds with a hit. Of some 83,000 tested, about 20% had one in any assay.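 Each cell line was grown in a 96-well plate and treated with one concentration of compound for 48 hours. Values below 10 were considered active.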 Unmarked numbers belong to inactive results. Calls of active or inactive are those of the source.

Tests used:
Experiment in all cases: NCI-60 one-dose screen, 48 h (100 = growth as untreated, 0 = no growth, -100 = all killed)
Conditions in all cases: 10 µM unless noted
[1] = test system: NCI-H23 lung
[2] = test system: NCI-H226 lung
[3] = test system: NCI-H322M lung
[4] = test system: HOP-62 NSCLC
[5] = test system: NCI-H460 lung
[6] = test system: HOP-92 NSCLC
[7] = test system: NCI-H522 lung
[8] = test system: A549/ATCC NSCLC
[9] = test system: 786-0 renal
[10] = test system: COLO 205 colon

| Structure (SMILES) | growth [1] | growth [2] | growth [3] | growth [4] | growth [5] | growth [6] | growth [7] | growth [8] | growth [9] | growth [10] |
| --- | --- | --- | --- | --- | --- | --- | --- | --- | --- | --- |
| Cc1ccc(N(CC2=NCCN2)c2cccc(O)c2)cc1 | 100% | 100% | 91.5% | 103% | 107% | 91.2% | 102% | 98.8% | 96.8% | 119% |
| O=C(C[n+]1ccccc1Cl)c1ccc2c(c1)CCCC2 | 92% | 112% | 106% | 90.6% | 107% | 95.1% | 87.4% | 85.6% | 75.5% | 56.3% |
| COc1cc([C@@H]2c3cc4c(cc3C(OC3O[C@@H]5COC(C)O[C@H]5[C@H](O)[C@H]3O)C3COC(=O)[C@@H]32)OCO4)cc(OC)c1O (stereo not given in full) | 14.3% | 33.1% | 115% | -9.99% (active) | 7.32% (active) | 63.5% | 24.3% | 29.7% | -13.1% (active) | 60.6% |
| CC(/C=C/C=C(\C)[C@H](O)[C@H](C)C(=O)O[C@H]1C[C@H](C)C=C2C=C[C@@]3(C)O[C@@H](O)CC(=O)[C@]3(C)[C@H]21)=C\C=C\C(=O)O | -6.25% (active) | -3.28% (active) | 4.63% (active) | -3.68% (active) | 2.9% (active) | -14.2% (active) | -11.8% (active) | 3.63% (active) | 1.96% (active) | -55.9% (active) |
| COc1cc(C(=O)C[n+]2ccccc2)ccc1OC(C)=O | 106% | 96.3% | 106% | 94.6% | 99% | 91.5% | 98% | 98.3% | 90.9% | 104% |
| CCC(N)(C(=O)O)c1ccc(F)cc1 (stereo not given) | 102% | 106% | 113% | 104% | 106% | 93.9% | 90.2% | 81.5% | 99.9% | 105% |
| COC1OCC(OS(=O)(=O)c2ccc(C)cc2)C(OC(=O)c2ccccc2)C1OC(=O)c1ccccc1 (stereo not given) | 68.4% | 68.4% | 76.6% | 42.2% | 17.4% | 62.2% | 19% | 48.7% | 42.1% | 36.4% |
| Oc1ccc(O)c(-[n+]2ccccc2)c1 | 99.4% | 93% | 109% | 94.2% | 105% | 92.6% | 82.7% | 83.8% | 95.3% | 112% |
| CN1CCN(CC(=O)N(C)c2ccc(N=C(c3ccccc3)c3c(O)[nH]c4ccc(C#N)cc34)cc2)CC1 | 35.5% | 43.2% | 37.7% | 39.7% | 21.2% | 63.8% | 45.3% | 19.6% | 32.4% | 0.511% (active) |
| Nc1ncnc2c1c(-c1ccc(Oc3ccccc3)cc1)nn2C[C@@H]1SSC[C@H]1O | 40.6% | -3.02% (active) | 36.9% | 37.6% | 3.61% (active) | -6.86% (active) | 10.1% | 21.4% | 42.7% | 52% |
| CC(=O)CC/C=C(\C)[C@H](O)[C@H](C)C(=O)O[C@H]1C[C@H](C)C=C2C=C[C@@]3(C)O[C@@H](O)CC(=O)[C@]3(C)[C@H]21 | -35.8% (active) | -50.5% (active) | -17.6% (active) | -31.8% (active) | -16.6% (active) | -32.5% (active) | -43.4% (active) | -10.6% (active) | -49.7% (active) | -45.6% (active) |
| O=[N+]([O-])c1cccc(C(c2ccccc2)c2ccccc2)c1 | 87.5% | 76.9% | 90.6% | 88.7% | 87.5% | 63.9% | 79.1% | 87.7% | 97.3% | 95.2% |
| Cc1cc(Nc2ccc(Cl)c(Cl)c2)nc(N)n1 | 89.5% | 92% | 110% | 98.3% | 94.3% | 97.7% | 78.3% | 71.8% | 78.9% | 107% |
